Measurements from PubChem BioAssay (NCATS).
Where “and” joins values, the source holds several entries; their conditions need not be identical. Equal entries are not always repeated. Records with an inconclusive call do not appear. Calls of active or inactive are those of the source. Calls follow the shape of the dose curve; as a rule, active = well fitted curve in the direction sought with a large enough effect; inconclusive = small, poorly fitted or top-dose-only effect, or another doubt; inactive = no such curve, though single readings can be large; an effect the other way counts as inactive or inconclusive.

What was measured:
[1] = qHTS assay for measurement of the activity of small molecule inhibitors on Zika virus induced Caspase-3 activity in human astrocytoma cells (AID 1224859); also: potency is read from the fitted curve at half-maximal effect
Method in brief: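 Readout is luminescence from Caspase-Glo 3/7 added after a 6 h ZIKV infection (2 FFU/cell) of compound-pretreated (1 h) SNB-19 cells; data expressed as % inhibition versus uninfected and infected wells.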

[2] = qHTS Screen of the MIPE 4.0 Collection Against Ewings Sarcoma (RDES) (AID 1259252); also: nearly all actives have a fitted effect of over 35% in size; also: potency is read from the fitted curve at half-maximal effect
Method in brief: (§1)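 After a 4 h attachment period in RPMI/5% FBS, cells were pin-dosed with test compounds; DMSO served as negative and 9.2 uM bortezomib (final) as positive control. Luminescent CellTiter-Glo signal at 48 h defined viability.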

[3] = qHTS Screen of the MIPE 4.0 Collection Against Ewings Sarcoma (TC71) (AID 1259253); also: nearly all actives have a fitted effect of over 40% in size; also: potency is read from the fitted curve at half-maximal effect
Method in brief: as §1

[4] = qHTS Screen of the MIPE 4.0 Collection Against Ewings Sarcoma (EW8) (AID 1259255); also: nearly all actives have a fitted effect of over 35% in size; also: potency is read from the fitted curve at half-maximal effect
Method in brief: as §1

[5] = qHTS Screen of the MIPE 4.0 Collection Against Ewings Sarcoma (TC32) (AID 1259256); also: nearly all actives have a fitted effect of over 45% in size; also: potency is read from the fitted curve at half-maximal effect
Method in brief: as §1

[6] = Identifying Small Molecule Inhibitors of Pancreatic Cancer Stem Cells (SN12C, Adherent) (AID 1259358);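 also: cell survival measured after 48 h of compound exposure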; also: potency is read from the fitted curve at half-maximal effect
Method in brief: (§2)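 Adherent (2D) versus sphere (3D) formats; spheres generated 14 d in SCM beforehand. Compound transferred by pin tool after 4 h, 48 h incubation, CellTiter-Glo endpoint.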

[7] = Identifying Small Molecule Inhibitors of Pancreatic Cancer Stem Cells (Panc1, Spheroid) (AID 1259359);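 also: compound exposure lasted 48 h before reading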; also: potency is read from the fitted curve at half-maximal effect
Method in brief: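 Monolayer and spheroid cultures are compared. Spheroids form over 14 days in stem cell medium on hydrogel-coated low-attachment plates, then are exposed to compound for 48 h before CellTiter-Glo luminescence.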

[8] = Identifying Small Molecule Inhibitors of Pancreatic Cancer Stem Cells (SN12C, Spheroid) (AID 1259360); details: Potency: SN12C spheroid viability; also: potency is read from the fitted curve at half-maximal effect
Method in brief: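 After a 4 h attachment period, compounds were pinned into wells and cultures held 48 h under standard incubator conditions. Viability was then measured as CellTiter-Glo luminescence following 10 min at room temperature.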

[9] = P-glycoprotein substrates identified in KB-3-1 adenocarcinoma cell line, qHTS therapeutic library screen (AID 1346986); also: nearly all actives have a fitted effect of over 60% in size
Method in brief: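 Counter-screen: cherry-picked hits retested in the KB pair and in HEK-293 pcDNA/MDR-19 cells ± tariquidar. Primary screen used 72 h CellTiter-Glo viability in KB-3-1 and KB-8-5-11.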

[10] = P-glycoprotein substrates identified in KB-8-5-11 adenocarcinoma cell line, qHTS therapeutic library screen (AID 1346987); also: nearly all actives have a fitted effect of over 65% in size; also: potency is read from the fitted curve at half-maximal effect
Method in brief: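 KB-8-5-11: colchicine-selected sub-line of KB-3-1 over-expressing P-gp; assay medium lacked colchicine. 72 h drug exposure at 37 degree C, CellTiter-Glo.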

[11] = qHTS assay to identify small molecule inhibitors of chordoma cells - UCH-1 (AID 1259355); also: nearly all actives have a fitted effect of over 55% in size
Method in brief: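 Seed 800 cells per well; incubate overnight at 37 C, 5% CO2. Add test compounds (15 concentrations), then the auranofin–topoisomerase-agent combination. Incubate 48hr, add CellTiter-Glo, wait 30min, read luminescence.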

[12] = qHTS assay to identify small molecule inhibitors of chordoma cells - UCH-2 (AID 1259356); also: series mostly up to about 46 µM
[13] = Identifying Small Molecule Inhibitors of Pancreatic Cancer Stem Cells (A278, Adherent) (AID 1259361);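 also: viability read after 48 h compound exposure; nearly all actives have a fitted effect of over 35% in size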
Method in brief: as §2

[14] = NS1 protein of Zika virus - qHTS assay to identify small molecule inhibitors in human HEK 293 cells (AID 1347053); also: nearly all actives have a fitted effect of over 55% in size; also: potency is read from the fitted curve at half-maximal effect
Method in brief: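 Inhibition of NS1 expression was scored in HEK 293 cells given compound 1 h ahead of MR766 virus (MOI = 0.5). Following 24 h at 37 C, two anti-NS1 antibodies generated a TR-FRET signal, scaled between uninfected and infected controls.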

[15] = Identifying Small Molecule Inhibitors of Pancreatic Cancer Stem Cells (Panc1, Adherent) (AID 1259362); details: Potency: viability; also: potency is read from the fitted curve at half-maximal effect
Method in brief: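 Luminescent ATP readout (CellTiter-Glo) quantifies surviving cells after a 48 h drug incubation. Normalization uses DMSO wells as no inhibition and media-only wells as full inhibition; bortezomib served as positive control.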

Row | Structure (SMILES) | Potency [1] | Potency [2] | Potency [3] | Potency [4] | Potency [5] | Potency [6] | Potency [7] | Potency [8] | Potency [9] | Potency [10] | Potency [11] | outcome [12] | IC50 (viability decrease) [13] | Potency [14] | Potency [15]
1 | COc1cc2ncnc(Nc3ccc(F)c(Cl)c3)c2cc1NC(=O)C=CCN1CCCCC1 | inactive | 16600 nM (active) | 2090 nM (active) | 4690 nM (active) | 2960 nM (active) | 20900 nM (active) | 23500 nM (active) | 29600 nM (active) | inactive | inactive | – | – | – | – | –
2 | CC(C)(C)NC(=O)[C@H]1CN(Cc2cccnc2)CCN1C[C@@H](O)C[C@@H](Cc1ccccc1)C(=O)N[C@H]1c2ccccc2C[C@H]1O | inactive | 1050 nM (active) | 1180 nM (active) | 4180 nM (active) | 1320 nM (active) | – | – | – | – | 23.5 µM (active) | inactive | inactive | – | – | –
3 | CCOc1cc2ncc(C#N)c(Nc3ccc(F)c(Cl)c3)c2cc1NC(=O)C=CCN(C)C | inactive | 105 nM (active) | 132 nM (active) | 132 nM (active) | 132 nM (active) | 209 nM (active) | 16600 nM (active) | 1480 nM (active) | – | 10.5 µM (active) | – | – | 20900 nM (active) | – | –
4 | Nc1ccc(S(=O)(=O)Nc2ncccn2)cc1 | inactive | inactive | inactive | inactive | inactive | – | – | – | – | – | inactive | inactive | – | inactive | –
5 | CC[C@@H]1C(=O)N(C)c2cnc(Nc3ccc(C(=O)NC4CCC(N5CCN(CC6CC6)CC5)CC4)cc3OC)nc2N1C(C)C (some centres undefined) | inactive | 105 nM (active) | 118 nM (active) | 74.3 nM (active) | 66.2 nM (active) | 1320 nM (active) | 9.3 nM (active) | – | – | 372 nM (active) and 326 nM (active) and 231 nM (active) | – | – | 20.9 nM (active) | – | 10.5 nM (active)
6 | Cc1cn(-c2cc(NC(=O)c3ccc(C)c(Nc4nccc(-c5cccnc5)n4)c3)cc(C(F)(F)F)c2)cn1 | inactive | inactive | inactive | inactive | inactive | inactive | – | inactive | – | – | – | – | – | – | –
7 | CN[C@H]1CCc2cc(OC)c(OC)c(OC)c2-c2ccc(OC)c(=O)cc21 | inactive | 2.1 nM (active) | 3.3 nM (active) | 1.9 nM (active) | inactive | – | – | – | – | 18.7 nM (active) and 1.16 µM (active) | – | inactive | – | 8.3 nM (active) | –
8 | CCn1cc(-c2ccnc3[nH]c(-c4cccc(CN(C)C)c4)cc23)c(-c2ccc(NC(=O)N(C)C)cc2)n1 | inactive | 7430 nM (active) | 3720 nM (active) | 46.9 nM (active) | 46.9 nM (active) | – | – | – | – | – | – | – | – | – | –
9 | Cc1nc2ccc(CN(C)c3ccc(C(=O)N[C@@H](CCC(=O)O)C(=O)O)s3)cc2c(=O)[nH]1 | inactive | 16.6 nM (active) | 20.9 nM (active) | 26.4 nM (active) | 33.2 nM (active) | – | – | – | – | – | inactive | inactive | – | inactive | –
10 | C[C@H]1C[C@@H]2[C@@H]([C@@H](O)C[C@@]3(C)[C@H]2CC[C@]3(O)C(=O)CO)[C@@]2(C)C=CC(=O)C=C12 | inactive | inactive | inactive | inactive | inactive | – | – | – | – | inactive | – | inactive | – | inactive | –
11 | CC1(C)OC2=C(C(=O)c3ccccc3C2=O)[C@H](NCc2ccccc2)[C@H]1O | inactive | 2640 nM (active) | 2640 nM (active) | 2960 nM (active) | 3320 nM (active) | 26400 nM (active) | 743 nM (active) | 23500 nM (active) | – | 9.35 µM (active) | – | – | – | – | –
12 | O=C(O)CO.[NH2-].[NH2-].[Pt+2] | inactive | inactive | inactive | inactive | inactive | – | – | – | – | inactive | inactive | inactive | – | inactive | –
13 | CN(C)CCCN=c1c2ccccc2n(C)c2[nH]c(=O)n(C)c(=O)c12 | inactive | 2640 nM (active) | 10500 nM (active) | 1180 nM (active) | 2960 nM (active) | 20900 nM (active) | – | inactive | – | – | – | – | – | – | –
14 | Cc1[nH]c2ccccc2c1CCNCc1ccc(C=CC(=O)NO)cc1 | inactive | 93.5 nM (active) | 83.3 nM (active) | 93.5 nM (active) | 46.9 nM (active) | 235 nM (active) | 590 nM (active) | – | – | 0.935 µM (active) | – | – | – | – | –
15 | COCCn1c2c([n+](Cc3cnccn3)c1C)C(=O)c1ccccc1C2=O | 1320 nM (active) | 2.1 nM (active) | 16.6 nM (active) | 4.7 nM (active) | 5.3 nM (active) | 26.4 nM (active) | inactive | 105 nM (active) | – | – | – | – | – | 37.2 nM (active) | –
16 | NC1(Cc2ccc(Cl)cc2)CCN(c2ncnc3[nH]ccc23)CC1 | inactive | 16600 nM (active) | 18700 nM (active) | 16600 nM (active) | 16600 nM (active) | – | – | – | – | – | – | – | – | – | –
